The campaign covered roughly 5,500 compounds. About 2,000 (36%) were called active. Not shown: some 18% with an inconclusive outcome. Cut-off read from the data, not from the text of the source: active = normalized growth mostly below about 0.91 (no sharp cut-off); inconclusive = no clear call, values can overlap the other calls; inactive = mostly above about 0.92. This is one part of the list.
Experiment: chemical genetic growth profiling, strain panel (AID 1159580);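 note: tested at 20 µM; growth read once vehicle control cultures reached saturation at 30 °C; 1 = growth at the plate median or of vehicle wells; lower values mean less growth of the strain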
Settings: S. cerevisiae deletion strains, growth OD

Measured: normalized growth

CCCc1nc(C)c2c(=O)[nH]c(-c3cc(S(=O)(=O)N4CCN(CC)CC4)ccc3OCC)nn12
inactive: locus YAL021C, strain ccr4, stronger effect = lower value 0.961 | locus YAL026C, strain drs2, stronger effect = lower value 0.944 | locus YAL030W, strain snc1, stronger effect = lower value 0.947 | locus YBL061C, strain skt5, stronger effect = lower value 0.979 | locus YBR009C, strain hhf1, stronger effect = lower value 0.975 | locus YBR023C, strain chs3, stronger effect = lower value 0.974 | locus YBR171W, strain sec66, stronger effect = lower value 0.967 | locus YBR231C, strain swc5, stronger effect = lower value 0.97 | locus YBR279W, strain paf1, stronger effect = lower value 0.981 | locus YCL011C, strain gbp2, stronger effect = lower value 0.974 | locus YCL016C, strain dcc1, stronger effect = lower value 0.974 | locus YCL061C, strain MRC1, stronger effect = lower value 0.952 | locus YCL069W, strain vba3, stronger effect = lower value 0.988 | locus YCR088W, strain abp1, stronger effect = lower value 0.98 | locus YDL005C, strain med2, stronger effect = lower value 0.98 | locus YDL040C, strain nat1, stronger effect = lower value 0.985 | locus YDR001C, strain nth1, stronger effect = lower value 0.964 | locus YDR069C, strain doa4, stronger effect = lower value 0.951 | locus YDR137W, strain rgp1, stronger effect = lower value 0.915 | locus YDR159W, strain sac3, stronger effect = lower value 0.93 | locus YDR195W, strain ref2 0.938 | locus YDR297W, strain sur2, stronger effect = lower value 0.984 | locus YDR334W, strain swr1, stronger effect = lower value 0.913 | locus YDR335W, strain msn5, stronger effect = lower value 0.97 | locus YDR392W, strain spt3, stronger effect = lower value 0.964 | locus YEL003W, strain gim4, stronger effect = lower value 0.969 | locus YEL037C, strain rad23, stronger effect = lower value 0.985 | locus YEL061C, strain CIN8 (second series), stronger effect = lower value 0.973 | locus YER015W, strain faa2, stronger effect = lower value 0.983 | locus YER016W, strain bim1, stronger effect = lower value 0.973 | locus YER111C, strain swi4, stronger effect = lower value 0.972 | locus YER155C, strain BEM2 (second series), stronger effect = lower value 0.945 | locus YFR010W, strain ubp6, stronger effect = lower value 0.943 | locus YGL167C, strain pmr1, stronger effect = lower value 0.957 | locus YGL173C, strain kem1, stronger effect = lower value 0.949 | locus YGL227W, strain vid30, stronger effect = lower value 0.965 | locus YGL240W, strain doc1, stronger effect = lower value 0.921 | locus YGL253W, strain hxk2, stronger effect = lower value 0.971 | locus YHR013C, strain ard1, stronger effect = lower value 0.931 | locus YHR027C, strain rpn1, stronger effect = lower value 0.942 | locus YHR030C, strain SLT2, stronger effect = lower value 1.08 | locus YHR079C, strain IRE1, stronger effect = lower value 1.07 | locus YHR142W, strain chs7, stronger effect = lower value 0.971 | locus YJL092W, strain hpr5, stronger effect = lower value 0.96 | locus YJL095W, strain BCK1 (second series), stronger effect = lower value 0.974 | locus YJL095W, strain BCK1, stronger effect = lower value 1.01 | locus YJL115W, strain asf1, stronger effect = lower value 0.943 | locus YJL129C, strain trk1, stronger effect = lower value 0.969 | locus YJL154C, strain vps35, stronger effect = lower value 0.97 | locus YJL164C, strain tpk1, stronger effect = lower value 0.948 | locus YJL166W, strain qcr8, stronger effect = lower value 0.969 | locus YJL187C, strain SWE1, stronger effect = lower value 0.972 | locus YJR066W, strain TOR1, stronger effect = lower value 0.979 | locus YKL160W, strain elf1, stronger effect = lower value 0.987 | locus YKR026C, strain gcn3, stronger effect = lower value 0.973 | locus YKR091W, strain srl3, stronger effect = lower value 0.977 | locus YLL001W, strain dnm1, stronger effect = lower value 0.973 | locus YLL026W, stronger effect = lower value 0.947 | locus YLL041C, strain sdh2, stronger effect = lower value 0.96 | locus YLR027C, strain aat2, stronger effect = lower value 0.953 | locus YLR113W, strain HOG1, stronger effect = lower value 0.997 | locus YLR221C, strain rsa3, stronger effect = lower value 0.978 | locus YLR258W, strain gsy2, stronger effect = lower value 0.983 | locus YLR262C, strain YPT6 (second series), stronger effect = lower value 0.979 | locus YLR320W, strain mms22, stronger effect = lower value 0.964 | locus YLR342W, strain FKS1, stronger effect = lower value 0.98 | locus YLR357W, strain rsc2, stronger effect = lower value 0.937 | locus YLR370C, strain arc18, stronger effect = lower value 0.966 | locus YLR384C, strain iki3, stronger effect = lower value 0.95 | locus YML120C, strain ndi1, stronger effect = lower value 0.981 | locus YMR058W, strain fet3, stronger effect = lower value 0.954 | locus YMR125W, strain sto1, stronger effect = lower value 0.969 | locus YMR129W, stronger effect = lower value 0.981 | locus YMR205C, strain PFK2, stronger effect = lower value 0.944 | locus YMR231W, strain pep5, stronger effect = lower value 0.978 | locus YNL071W, strain lat1, stronger effect = lower value 0.988 | locus YNL183C, strain NPR1, stronger effect = lower value 0.967 | locus YNL209W, strain ssb2, stronger effect = lower value 0.978 | locus YNL248C, strain rpa49, stronger effect = lower value 0.966 | locus YNL322C, strain KRE1 (second series), stronger effect = lower value 0.956 | locus YNR049C, strain mso1, stronger effect = lower value 0.967 | locus YOR001W, strain rrp6, stronger effect = lower value 0.956 | locus YOR070C, strain gyp1, stronger effect = lower value 0.983 | locus YOR080W, strain dia2, stronger effect = lower value 0.967 | locus YOR083W, strain WHI5, stronger effect = lower value 0.946 | locus YOR106W, strain vam3, stronger effect = lower value 0.955 | locus YOR231W, strain MKK1, stronger effect = lower value 1.05 | locus YOR265W, strain rbl2, stronger effect = lower value 0.98 | locus YOR270C, strain vph1, stronger effect = lower value 0.992 | locus YOR290C, strain snf2, stronger effect = lower value 0.938 | locus YPL051W, strain arl3, stronger effect = lower value 0.975 | locus YPL078C, strain atp4, stronger effect = lower value 0.97 | locus YPL106C, strain sse1, stronger effect = lower value 0.868 | locus YPL240C, strain hsp82, stronger effect = lower value 0.973 | locus YPL256C, strain CLN2, stronger effect = lower value 1.09
